Assay results as given in the supplement of paper PMC10105736.
Values without a mark were called inactive.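 The calls were made as follows: active = MAPPIT score above the 99th percentile of random reference set scores in the same batch; inactive = at or below it.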

Key:
Test in all cases: MAPPIT interaction score (arbitrary units); higher = stronger binary interaction signal, active = hit call of the paper
CAP = conditions: MAPPIT configuration: N-N
Fkbp12 = conditions: MAPPIT configuration: N-N; pair source set: Curagen_low_conf
ND-75 = conditions: MAPPIT configuration: N-N; pair source set: Curagen_low_conf
Pax = conditions: MAPPIT configuration: N-N; pair source set: screen_2
CASK = conditions: MAPPIT configuration: N-C; pair source set: screen_4
CG30324 = conditions: MAPPIT configuration: N-C; pair source set: screen_4
stck = conditions: MAPPIT configuration: N-C; pair source set: screen_3
CCT3 = conditions: MAPPIT configuration: N-N; pair source set: DPIM
vlc = conditions: MAPPIT configuration: N-C; pair source set: screen_3
CCT6 = conditions: MAPPIT configuration: N-N; pair source set: DPIM
Spt7 = conditions: MAPPIT configuration: N-N; pair source set: Curagen_high_conf
CCT7 = conditions: MAPPIT configuration: N-N; pair source set: DPIM
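Also: HEK293T cells with Epo stimulation, STAT-responsive firefly luciferase reporter, fold induction versus unstimulated cells divided by the larger fold induction of two negative controls lacking either bait or prey.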

B1: Vinc (protein)
chain: MPVFHTKTIESILDPVAQQVSRLVILHEEAEDGNAMPDLSRPVQVVSAAVANLVKVGRDTINSSDDKILRQDMPSALHRVEGASQLLEEASDMLRSDPYSGPARKKLIEGSRGILQGTSSLLLCFDESEVRKIIQECKRVLDYLAVAEVINTMEQLVQFLKDLSPCLSKVHREVGAREKELTHQVHSEILVRCLEQVKTLAPILICSMKVYIHIVEQQGRGAEEAAENRNYLAARMSDELQEIIRVLQLTTYDEDTSELDNLTVLKKLSNAISNKMEQANEWLSNPYALRGGVGEKALRQVIDNATEISERCLPQDSYPIRKLADEVTAMANTLCELRQEGKGQSPQAESLVRGIRDRMGELKSLVHQAVLGVDKAGVQQTAHTIQGRLEQAVKWLQHPEINDGGLGERAINLIVEEGRKVAEGCPGHQKAEIQQLCDEVERLKRQAAGSGPAAKQAAKQLTQKLYELKAAIQNALVNRIVQDFMDVSTPLKQFTEAVLQPEGTPGREQNFNQKSNNLQAFSDRASKTSRMVAAGGACGNKKIAEILLSSAAQVDSLTPQLISAGRIRMNYPGSKAADEHLQNLKQQYADTVLRMRTLCDQATDPADFIKTSEEHMQVYAKLCEDAIHARQPQKMVDNTSNIARLINRVLLVAKQEADNSEDPVFTERLNAAANRLERSLPAMVGDAKLVATNIADPAAAAAWKNSFQRLLGDVREVRDAIAPPQPPPLPTSLPPPIPELSALHLSNQNAERAPPRPPLPREGLAPVRPPPPETDDEDEGVFRTMPHANQPILIAARGLHQEVRQWSSKDNEIIAAAKRMAILMARLSELVLSDSRGSKRELIATAKKIAEASEDVTRLAKELARQCTDRRIRTNLLQVCERIPTIGTQLKILSTVKATMLGAQGSDEDREATEMLVGNAQNLMQSVKETVRAAEGASIKIRSDQTSNRLQWVRRQPWYQY
MAPPIT interaction score (CAP; pair source set: Lit-BM-16): 2.34 | MAPPIT interaction score (Fkbp12): 0.498 | MAPPIT interaction score (ND-75): -0.456 | MAPPIT interaction score (Pax): 5.44 (active)

B2: Mlp60A (protein)
chain: MPFVPVETPKCPACGKSVYAAEERVAGGYKFHKTCFKCSMCNKALDSTNCTEHEKELFCKNCHGRKYGPKGYGFGGGAGCLSTDTGAHLNRE
MAPPIT interaction score (CASK): 1.2 | MAPPIT interaction score (CG30324): 3.25 | MAPPIT interaction score (stck): 4.22 (active)

B3: Lst8 (protein)
chain: MGDQQQLILATGGYDHTIKVWQAHTGNCIKTMRFVETSQVNALDRTPDKTRLAACGYQCIRLYDLESNCTAPVINFDGVQKNVTRLGFQEDGNWMFTAGEDHHVRIWDMIAAPPHCSRIFDCEAPVNAACLHPNQVEIAMGSQNGSVFLWDVKSERHERIVPEVDASIQDVAISPDGRYLAAANNKGNCYIWSLTSQDQKMSTLRPNRKIPAHSRYILRCKFSPDSRLLLTTSGDGTVCIWKTDDFSKWRELCIENYWVWDAAFSADSKWLFTASSDGIARLWKLQTKSSIRDYTGHTKAITALSFKDEIVGK
MAPPIT interaction score (CCT3): 0.335

B4: Vps28 (protein)
chain: MQEQSPELYEEVKLFRNAREREKYDNMADLYAIINTIQQLEKAYIRDCITPQEYTAACSKYLVQYKVAFKQVQCDEFPSVETFVKKFRLDCPAALERIREDRPITIRDDKGNTSKCIAEIVSLFITIMDKLRLQINTMDALQPDVKDLADNMNRLSLIPEDFDAKLKVEKWLGSLNEMQASDELSEGQVRQFLFDLESAYADFNKLLHSQ
MAPPIT interaction score (CAP; pair source set: screen_1): 1.33 | MAPPIT interaction score (vlc): 1.09

B5: CG8230 (protein)
chain: MGINVSRTADLGSNQWLQRFVGRQHIAHDDEAFWNGLLNYNIVLPENSQDQLNLDSRLEALCQSFIGNNLKTGNFGSLVTVFLEKTSELLSLSDQESNMHVWQTFNALFIIRSLVKYINETGSEFQLLQHFEAMPNAELLQAALEQQQQTPAESATIAMEATEQSAAAAVPVIVDGSKFETFIDALVNLIVVIPVKEFTYHLHLEAVNMLITLLSVHLFAQQPTDKSIVFRTVFKCQHANVLMSALLHFVARIVEVPHTMFGSSSAGSFVFGIAESLLSIFTFRKQPDILKAGQAAGGGELSQRFRTHYPLANQSLLLILILTNHCTAQDNAYRTSLFSCADSKDSPKQGAVSFQIDFSAVYETLCTIVTIDQATLLLYLLLHRNERFYRFVMQQQDLEQLVIPILQTLYNAPDSNSHHIYMSLIVLLILSEDEGFNKNVHTIMLKNITWYTERTISEISLGGILILIVIRTIQYNMLKMRDKYLHTNCLAALANMSGHFRALHPYVAQRLVSLFETLARKHTRLDAQLKEPADSAVFVNVSTTPEDMLQDLSVLEEVLRMVLEILNSCLTNQLVYCPNLVYTLLYKRSVFEGFRSHHAFQDVIQNIDMVVGFFSSRLQRVQEQRGELGVNEVLEVISKGASQWSSDRLRKFPDLKFKYVEEDAPEEFFIPYVWTLVCKYGCVHFSSESIKSVTTDIAC
MAPPIT interaction score (CCT6): 3.15 (active) | MAPPIT interaction score (Spt7): -0.0669

B6: CG4511 (protein)
chain: MANILENQLFTAAKTIEQQLDQQLDRLDNLDSDDLKVLREQRLREMKDLNNKKQEWLRNGHGTYTELADEKEFFEMSKKSPNIVCHFYRDSTERCKIVDMHLKILAAKHVEAKFCKVNAEKTPFLTQRLRIKVIPTIALVKDSKTKDFIVGFTDLGNCDDFATEMLEWRIAHSGAIDYKGDLMQPPDVKRKPFINRPQKTIRGGYDSDDSDIDLDD
MAPPIT interaction score (CCT7): 0.524
